“And” between values parts separate entries of the source, which are not always exact repeats. Equal values may be shown once. In all, about 390,000 compounds went through this assay and about 17,000 (4.4%) were called active. Inconclusive results (about 8%) are left out. Calls come from the whole dose curve; as a rule, active = well fitted inhibition curve with a large enough effect; inconclusive = small, poorly fitted or top-dose-only effect; inactive = no such curve, though single readings can be large or run the other way. The entries come from a sample that favours actives as a whole. Where a structure was tested more than once in an assay, its records may differ in their call.

From PubChem BioAssay AID504339 (National Center for Advancing Translational Sciences (NCATS), 2011) come the findings set out here.
% is set by controls: 0 for no effect and ±100 for the full control effect; potency is the fitted concentration of half-maximal effect.

Chain of Lysine-specific demethylase 4A (Homo sapiens) (O75164 whole entry, looked up, the tested form may be a part): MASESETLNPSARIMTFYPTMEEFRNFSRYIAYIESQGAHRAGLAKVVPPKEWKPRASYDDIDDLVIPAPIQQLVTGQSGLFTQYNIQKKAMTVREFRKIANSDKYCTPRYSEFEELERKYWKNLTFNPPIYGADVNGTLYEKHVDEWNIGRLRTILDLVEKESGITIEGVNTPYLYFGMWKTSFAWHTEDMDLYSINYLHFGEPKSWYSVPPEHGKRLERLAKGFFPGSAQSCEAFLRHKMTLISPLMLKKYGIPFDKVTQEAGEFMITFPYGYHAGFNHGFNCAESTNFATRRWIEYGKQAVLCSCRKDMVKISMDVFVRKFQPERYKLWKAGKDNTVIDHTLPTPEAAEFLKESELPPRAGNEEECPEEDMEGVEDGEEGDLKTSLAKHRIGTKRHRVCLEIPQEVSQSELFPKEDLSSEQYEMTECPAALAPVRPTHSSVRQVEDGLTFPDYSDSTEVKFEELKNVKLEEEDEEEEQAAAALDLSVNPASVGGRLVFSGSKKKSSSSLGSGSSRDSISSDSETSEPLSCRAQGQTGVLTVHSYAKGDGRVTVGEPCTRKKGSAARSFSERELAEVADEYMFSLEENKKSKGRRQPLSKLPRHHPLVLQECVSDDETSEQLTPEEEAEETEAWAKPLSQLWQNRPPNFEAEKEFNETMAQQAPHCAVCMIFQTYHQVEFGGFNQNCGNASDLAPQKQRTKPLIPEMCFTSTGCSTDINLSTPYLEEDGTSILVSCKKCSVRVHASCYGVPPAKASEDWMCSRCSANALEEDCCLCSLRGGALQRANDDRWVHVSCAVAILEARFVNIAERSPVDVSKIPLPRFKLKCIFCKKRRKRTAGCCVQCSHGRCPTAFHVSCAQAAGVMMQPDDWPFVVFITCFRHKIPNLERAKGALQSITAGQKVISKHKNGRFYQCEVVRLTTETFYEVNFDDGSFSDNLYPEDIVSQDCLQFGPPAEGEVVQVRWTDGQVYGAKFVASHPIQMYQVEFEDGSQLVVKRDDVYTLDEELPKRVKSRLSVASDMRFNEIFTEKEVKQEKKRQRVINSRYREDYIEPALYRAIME

The assay has as its target Lysine-specific demethylase 4A (Homo sapiens) (UniProt O75164). In words: qHTS Assay for Inhibitors of JMJD2A-Tudor Domain. Note: nearly all actives have a fitted effect of over 50% in size. As to conditions: AlphaScreen JMJD2A-Tudor / H3K4me3 peptide binding; series mostly up to 114 µM; activity change, negative = inhibition: at the top concentration. (In qHTS, concentration-response curves come from the screen itself.)
Consider `COc1ccc(-c2noc(-c3ccc(N4CCN(c5ccccc5)CC4)c([N+](=O)[O-])c3)n2)cc1OC`, for which the “activity change, negative = inhibition” value was -11.9% (inactive).

As to `O=C1c2ccccc2C2=Nc3ccccc3SC(c3ccccc3F)C12` (configuration not stated), the Potency is 14.1 µM (active).

In the case of `O=C(NCCc1csc(-c2ccc(C(F)(F)F)cc2)n1)C(=O)Nc1ccc(F)c(Cl)c1`, the “activity change, negative = inhibition” value is -12.9% (inactive).

`CN(C(=O)CCN1C(=O)/C(=C/c2ccccc2F)SC1=S)C1CCS(=O)(=O)C1` (configuration not stated): the “activity change, negative = inhibition” value is -19.3% (inactive).

Take `CCOc1cc(C(=O)O)ccc1OCCOc1ccccc1`: the “activity change, negative = inhibition” value is -10.9% (inactive).

With `CC(C)n1c(=S)[nH]c2cc(C(F)(F)F)ccc21`, the “activity change, negative = inhibition” value was -16.9% (inactive).

As for `CCOc1ccccc1NC(=O)C1=C(C)Nc2ncnn2C1c1ccc(NC(C)=O)cc1` (configuration not stated), the “activity change, negative = inhibition” value was -9.27% (inactive).

Regarding `Cc1ccc(Nc2nnc(-c3ccc(C)c(S(=O)(=O)N4CCCCC4)c3)c3ccccc23)cc1`, the “activity change, negative = inhibition” value is -1.31% (inactive).

Take `CCc1ccc(N(CC)c2ncnc3nc[nH]c23)cc1`: the “activity change, negative = inhibition” value is -11.3% (inactive).

`O=C(c1cc(-c2ccc(F)cc2)on1)N1CCN(c2ccc(F)cc2)CC1`: the Potency entry is “inactive and 28.2 µM (active)”.

Consider `CCN1CCC(N(Cc2ccc(F)cc2)C(=O)Nc2cc(C)ccc2C)CC1`, for which the “activity change, negative = inhibition” value is -10.6% (inactive).

As to `CCCN(CCC)CCCNC(=O)Cn1cc2c(n1)-c1c(oc(C(=O)N3CCCC3)c1C)CC2`, the “activity change, negative = inhibition” value is -15.8% (inactive).

For the compound `COc1ccc(OCCCCN2CCC(C)CC2)cc1`, the Potency is 20 µM (active).

For the compound `O=C(CSc1nnc(COc2ccc(Cl)cc2)n1Cc1ccco1)N1CCNC1=O`, the “activity change, negative = inhibition” value was -15.4% (inactive).

For the compound `COc1ccc(C(=O)Nc2onc3c2CCCC3)cc1`, the “activity change, negative = inhibition” value was -17.7% (inactive).

Regarding `Cc1cc(C(=O)COC(=O)C2CC2)c(C)n1-c1ccc(F)cc1`, the “activity change, negative = inhibition” value is -25.6% (inactive).

Consider `Cc1ccc(Cn2c(CCCNC(=O)C3CCCCC3)nc3ccccc32)cc1`, for which the “activity change, negative = inhibition” value was -22.5% (inactive).

As to `COc1ccccc1NC(=O)Nc1nnc(Cc2ccc(F)cc2)s1`, the “activity change, negative = inhibition” value is -2.33% (inactive).

Regarding `Oc1ccc(/C=N/N(Cc2ccccc2)c2ccccc2)cc1`, the Potency was 44.7 µM (active).

As to `CCc1ccc(NC(=O)c2cc3c(=O)n(Cc4cccnc4)ccc3nc2C)cc1`, the “activity change, negative = inhibition” value was -14.7% (inactive).

Turning to `Cc1ccc(CNC(=O)CSc2c(C)cnc3c2c(=O)n(C)c(=O)n3C)cc1`, the “activity change, negative = inhibition” value was -0.325% (inactive).

For `CCOC(=O)c1c(NC(=O)/C=C/c2ccc(OC)cc2)sc2c1CCC(C)C2` (configuration not stated), the “activity change, negative = inhibition” value is 6.21% (inactive).

With `CCOc1ccc(Nc2ncnc3scc(-c4ccc(OC)cc4)c23)cc1`, the “activity change, negative = inhibition” value is -0.662% (inactive).

With `CCC(=O)N1CCc2cc(S(=O)(=O)NC(Cc3ccccc3)C(=O)NCc3ccc(C)cc3)ccc21` (configuration not stated), the “activity change, negative = inhibition” value is -3% (inactive).

For `COc1ccccc1CCNC(=O)c1cccn1-c1nnc(N2CCCCC2)s1`, the “activity change, negative = inhibition” value was -26.9% (inactive).

`CCCn1c(NC(=O)C23CC4CC(CC(O)(C4)C2)C3)nc2ccccc21`: the “activity change, negative = inhibition” value was -14.9% (inactive).

As for `CSc1ncccc1C(=O)Nc1ccc(C)cn1`, the “activity change, negative = inhibition” value is -6.9% (inactive).

For the compound `Cc1cccc(C(CC(=O)NCC2(c3ccccc3)CCCC2)c2ccccc2)c1O` (configuration not stated), the “activity change, negative = inhibition” value was -5.84% (inactive).

`Cn1c(=O)c2sccc2n2c(CCC(=O)NCc3ccccc3Cl)nnc12`: the “activity change, negative = inhibition” value was -16% (inactive).

Consider `O=C(NCc1ccccc1)C(=O)NCC(c1ccco1)S(=O)(=O)c1ccc(Cl)cc1` (configuration not stated), for which the “activity change, negative = inhibition” value was -3.57% (inactive).

With `COc1cc(C2/C(=C(\O)c3ccc4c(c3)CC(C)O4)C(=O)C(=O)N2Cc2ccco2)ccc1O` (configuration not stated), the “activity change, negative = inhibition” value is -24.3% (inactive).

Take `CSCc1nnc(NC(=O)c2ccc(S(=O)(=O)N3CCCCC3C)cc2)o1` (configuration not stated): the Potency is 50.1 µM (active).

As for `COc1cc(OC)c(C(=O)NCc2ccc3c(c2)OCO3)cc1OC`, the “activity change, negative = inhibition” value was -16.7% (inactive).

Take `N#Cc1nc(NCc2ccc(Cl)c(Cl)c2)c2ncn(CCCO)c2n1`: the “activity change, negative = inhibition” value is -21.3% (inactive).

`COc1ccc(-c2nc(Cn3c(=O)cc(C)c4c(C)nn(-c5ccccc5)c43)c(C)o2)cc1OC`: the “activity change, negative = inhibition” value was -13% (inactive).

Take `Cc1cc(C)cc(OCC(=O)Nc2c(C(=O)c3ccccc3)oc3ccccc23)c1`: the “activity change, negative = inhibition” value was 12.7% (inactive).

Regarding `COc1ccc(OCCn2ccnc2C)cc1`, the Potency was 1 µM (active).

For `O=S(=O)(NC1CCCCC1)c1ccc(F)c2ccccc12`, the “activity change, negative = inhibition” value is 3.31% (inactive).

With `Cc1ccc(NC(=O)NNC(=O)c2sccc2-n2cccc2)cc1`, the “activity change, negative = inhibition” value is -27% (inactive).

Consider `C[C@H](NC(=O)c1ccccc1)C(=O)OCC(=O)c1c[nH]c2ccccc12`, for which the “activity change, negative = inhibition” value was -10.7% (inactive).

As to `Cc1cc(OCCCN2CCN(Cc3ccccc3)CC2)ccc1[N+](=O)[O-]`, the Potency is 10 µM (active).

With `Cc1cccc(N(C)C(=O)CS(=O)(=O)c2cccc3nsnc23)c1`, the “activity change, negative = inhibition” value was -14.8% (inactive).

For the compound `O=S(=O)(c1ccccc1)N1CCc2ccccc21`, the “activity change, negative = inhibition” value was 11.8% (inactive).

Regarding `S=c1[nH]nc(COc2ccccc2)n1-c1ccccc1`, the Potency was 12.6 µM (active).

In the case of `CSCCC(C(=O)NC1=NCCS1)N1C(=O)c2ccccc2C1=O` (configuration not stated), the Potency was 79.4 µM (active).

As for `COc1ccccc1CNC(=O)CCCn1c(=O)c2ccccc2n(CC(=O)Nc2ccc(C)cc2Cl)c1=O`, the “activity change, negative = inhibition” value was -10.2% (inactive).

Regarding `CCCCc1nc2ccccc2c(NC(=O)CN2CCN(C)CC2)c1CCC`, the Potency is 0.708 µM (active).

For `Cc1ccc(Cl)cc1N1CCN(S(=O)(=O)c2cc3[nH]c(=O)c(=O)[nH]c3cc2C)CC1`, the “activity change, negative = inhibition” value was -28.7% (inactive).

As to `CCN(CC)CCCN=Cc1c(O)n(-c2ccc(C)cc2)c(=O)c2ccccc12`, the “activity change, negative = inhibition” value is -18.3% (inactive).

In the case of `COc1ccc(-c2cc(C(F)(F)F)nc(SCC(=O)N(C)Cc3ccccc3)n2)cc1OC`, the “activity change, negative = inhibition” value was 17.5% (inactive).

In the case of `Cc1ccc(CCNC(=O)Cn2c(-c3cccs3)cc3cc(F)ccc32)cc1`, the “activity change, negative = inhibition” value was -6.62% (inactive).

On to `CCOC(=O)c1cc2c(=O)n3ccccc3nc2n(CC2CCCO2)c1=NC(=O)c1ccccc1Br` (configuration not stated), for which the “activity change, negative = inhibition” value was 5.12% (inactive).
